# Results taken from PubChem BioAssay (NCATS).
# Results filed as inconclusive are left out. The source made the active and inactive calls. The call rests on the fitted dose curve; in most records, active means well fitted cell-killing curve with a large enough effect; inconclusive means small, poorly fitted or top-dose-only effect; inactive means no such curve, though single readings can be large or run the other way.
# Test: qHTS of pediatric cancer cell lines to identify multiple opportunities for drug repurposing: Primary screen for A673 cells (AID 1347092); further: nearly all actives have a fitted effect of over 45% in size
# Settings: A673 Ewing sarcoma viability, CellTiter-Glo ATP luminescence, 48 h; series mostly up to 46 µM; activity change, negative = cytotoxic: at the top concentration
# Source text: Drug repurposing or repositioning has been offered as a strategy for drug development in oncology programs. This approach has special potential for childhood cancers and other rare or orphan diseases, where the expected return on new drug development has been a disincentive to pharmaceuticals. […] In this project we exploit the poly-pharmacology of drugs to discover new indications via phenotypic screening of a panel of 19 well-characterized cell lines derived from solid tumors seen in children and adolescents. The goal is to identify approved drugs with previously unrecognized anticancer properties that has the potential to reveal new mechanisms and biological processes involved in carcinogenesis or drug resistance. We employed a titration-based paradigm (quantitative high-throughput screening or qHTS), where all compounds were tested at multiple concentrations for their effect on cell viability. Concentration-response curves (CRCs) were derived directly from the primary screen, and both potency and efficacy values were used to identify compounds with robust bioactivity profiles. We screened the NIH Chemical Genomics Center (NCGC) Pharmaceutical Collection (NPC) and Mechanism Interrogation Plate (MIPE) small molecule collections of approved and investigational compounds against these cell lines; and measured metabolically active cells after 48 hours of compound treatment as a proxy for cell viability. […] Assay Submitter: Nathalia J. Martinez, National Center for Advancing Translational Sciences, National Institutes of Health, Rockville, MD, USA; email: natalia.martinez@nih.gov. Shen, M et al. Quantitative high-throughput phenotypic screening of pediatric cancer cell lines identifies multiple opportunities for drug repurposing. Oncotarget 2017 Dec 19;9(4):4758-4772. PMID 29435139.
# The cells were obtained from University of North Carolina (UNC), Pediatric Preclinical Testing Program (PPT), and Coriell Institute (CI). qHTS cell viability assay: Cells were assayed in growth media at a density of 500-1,000 cells/well. Five microliters of cells were dispensed into 1,536-well, white, solid-bottom, TC-treated plates (Greiner Bio One) using a multidrop dispenser and incubated at 37 degrees C, 5% CO2, under a humidified atmosphere for 5 hours. Twenty-three nanoliters of compounds and controls (neutral control DMSO or positive control bortezomib at final concentration of 2.3 uM) were subsequently transferred by Kalypsys pintool. For primary screens, the MIPE collection was tested at 11-point dilutions (final concentrations range from 0.78 nM to 46 µM) and the NPC collection at 8-point dilutions (final concentrations range from 0.59 nM to 46 µM). Compounds tested in follow-up screens were assayed at 11-point dilutions. Cells were incubated for 48 hours, followed by addition of 3 uL of CellTiter-Glo (Promega). After a 15min incubation at room temperature, samples were analyzed for luminescence intensity using a ViewLux High-throughput CCD imager equipped with clear filters.
# On the % scale 0 is the no-effect control and ±100 the full control effect.
row,SMILES,"activity change, negative = cytotoxic"
1,COc1cc(C(=S)N2CCOCC2)ccc1O,-26.4% (inactive)
2,O=C(CN1CCN(Cc2ccc3c(c2)OCO3)CC1)N1c2ccccc2Sc2ccccc21,8.79% (inactive)
3,CN(CCCN1c2ccccc2CCc2ccccc21)CC(=O)c1ccc(Cl)cc1,-14.3% (inactive)
4,CC1(C)OC[C@@H]2O[C@@]3(C(=O)O)OC(C)(C)O[C@H]3[C@@H]2O1,12.8% (inactive)
5,CN(C)CCN1C(=O)c2ccccc2N(C)c2ccccc21,-15% (inactive)
6,NCc1ccccc1Sc1ccccc1CO,3.97% (inactive)
7,NC(=S)N/N=C/c1cccnc1,3.07% (inactive)
8,CCN1CCCC(OC(=O)C(c2ccccc2)c2ccccc2)C1 (stereo not given),-11% (inactive)
9,CN(C)CCOC(c1ccc(Cl)cc1)c1ccccn1 (stereo not given),-9.2% (inactive)
10,CC(=O)Nc1ccc(OC(=O)c2ccccc2OC(C)=O)cc1,3.91% (inactive)
11,CC(C(=O)O)c1cccc(Oc2ccccc2)c1 (stereo not given),3.93% (inactive)
12,Cc1cccc(C)c1NC(=O)c1ccccc1C(=O)O,-0.976% (inactive)
13,FC(F)(F)C(F)(F)C(F)(F)C(F)(F)C(F)(F)C(F)(F)C(F)(F)C(F)(F)Br,9.11% (inactive)
14,CC(C)(C)CC(C)(C)c1ccc(O)c(-n2nc3ccccc3n2)c1,-15.1% (inactive)
15,CCC1NC(=O)c2cc(S(N)(=O)=O)c(Cl)cc2N1 (stereo not given),2.17% (inactive)
16,CCCCCCCCCCCCSCCOCCO,-9.23% (inactive)
17,CC(C)(C)NC[C@H](O)COc1cccc2c1CCCC2=O,-12.6% (inactive)
18,CCOC(=O)C(C#N)=C(c1ccccc1)c1ccccc1,2.74% (inactive)
19,O=C1C(=O)c2ccccc2C(O)=C1C1CCC(c2ccc(Cl)cc2)CC1 (stereo not given),-7.15% (inactive)
20,CCOc1ccccc1C(N)=O,-10.1% (inactive)

row,SMILES,"activity change, negative = cytotoxic"
1,OCc1ccccn1,2.01% (inactive)
2,CCNC(=O)/C=C/c1cccc(Br)c1,5.12% (inactive)
3,Cn1c(=O)c2[nH]c(Br)nc2n(C)c1=O,-7.54% (inactive)
4,N#CCC(=O)NN,14.8% (inactive)
5,C[N+]1(C)CCC(=C(c2ccccc2)c2ccccc2)CC1,-15.4% (inactive)
6,C[N+]1(CC2COC(c3ccccc3)(C3CCCCC3)O2)CCCCC1 (stereo not given),-11.7% (inactive)
7,O=C(O)CCc1nc2ccccc2[nH]1,-10.2% (inactive)
8,CC(CNC1CCCCC1)OC(=O)c1ccccc1 (stereo not given),-17.5% (inactive)
9,CC(=O)O[C@H]1C[C@@H]2CC[C@@H]3[C@H](CC[C@@]4(C)[C@H]3C[C@H]([N+]3(C)CCCCC3)[C@@H]4OC(C)=O)[C@@]2(C)C[C@@H]1N1CCCCC1,-0.61% (inactive)
10,CCN(CC)CCOC(=O)C(Cc1cccc2ccccc12)CC1CCCO1 (stereo not given),-23.5% (inactive)
11,Nc1ccc(S(=O)(=O)Nc2cnc3ccccc3n2)cc1,7.88% (inactive)
12,C=C[C@@]1(C)CC(=O)[C@]2(O)[C@@]3(C)[C@@H](O)CCC(C)(C)[C@@H]3[C@H](O)[C@H](OC(C)=O)[C@@]2(C)O1,9.57% (inactive)
13,CCN(CC)CCNC(=O)COc1ccc(OC)cc1,-10.3% (inactive)
14,Cc1cc(-c2ccccc2)nnc1NCCN1CCOCC1,-29.6% (inactive)
15,CC(O)Cn1cnc2c1c(=O)n(C)c(=O)n2C (stereo not given),-15.7% (inactive)
16,Cc1cc(NS(=O)(=O)c2ccc(N)cc2)nc(C)n1,-3.56% (inactive)
17,NS(=O)(=O)c1ccc(Cl)c(S(N)(=O)=O)c1,-3.18% (inactive)
18,Cc1ccc(O)c([C@H](CCN(C(C)C)C(C)C)c2ccccc2)c1,-21.6% (inactive)
19,CN1CCN(c2cc3c(cc2F)c(=O)c(C(=O)O)cn3-c2ccc(F)cc2)CC1,-0.558% (inactive)
20,CCOC(=O)c1ccc(N)cc1,-21.6% (inactive)
